High-throughput results as filed in PubChem.
Pf growth 96h = Primary qHTS for delayed death inhibitors of the malarial parasite plastid, 96 hour incubation. P. falciparum luciferase reporter growth, 96 h. Potency, µM (highest dose often 28.7 µM), without a hit: at the top dose activity change, negative = inhibition, hits mostly inhibitors. 6.9% of 320,000 active. AID 504834, 2011
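Two-generation exposure (96 h) targets delayed-death phenotype. Reporter parasites carrying integrated firefly luciferase, in red cells at 2% hematocrit and 0.05% parasitemia final, kept at 37 C, 5% CO2; luminescence loss indicates inhibition.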
AMA1 RON2 block = qHTS for Inhibitors of AMA1-RON; Towards Development of Antimalarial Drug Lead: Primary Screen; Potency, µM (top dose mostly 58.2 µM), for inactives: at the highest dose activity change, negative = inhibition, actives largely listed as inhibitors; AlphaScreen AMA1-biotinylated RON2 peptide binding; AID 720542, 2013; 0.2% of 360,000 active; Plasmodium falciparum AMA1 (3D7) - RON2 peptide interaction;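 also: 0% = vehicle wells and -100% = peptide control; nearly all actives have a fitted effect of over 45% in size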
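AMA1 (3D7) with his tag at 25 nM final met compounds first, then biotinylated RON2 peptide at 25 nM; detection used donor plus acceptor beads, 10 µg/mL apiece, read by AlphaScreen after 30 min at room temperature.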
HCV inhibitor = qHTS Assay for Inhibitors of Hepatitis C Virus (HCV); Huh7.5.1 HCVcc-Cre infection, luciferase reporter, 44 h; Potency, µM (doses to about 41.8 µM), for inactives: at the top dose activity change, negative = inhibition, most hits filed as inhibitors; 3.4% of 340,000 active; AID 651820, 2012
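Cells (1,000/well) were plated 4 h before compound, then infected with HCVcc-Cre virus (~0.5 moi). After 44 h further culture, infection was read as luciferase luminescence following a 15 min substrate incubation at room temperature.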
Pf growth 48h = Primary qHTS for delayed death inhibitors of the malarial parasite plastid, 48 hour incubation. AID 504832, 2011. P. falciparum luciferase growth in erythrocytes, 48 h. Potency, µM (doses to about 28.7 µM), inactives show at the highest dose activity change, negative = inhibition, hits mostly inhibitors. 5.9% of 310,000 active
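In quantitative HTS format, infected erythrocytes bearing luciferase-reporter parasites were treated for a single generation at 37 C. Luminescence after adding detection reagent served as the growth measure.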
The depositor's hits bear a star; ? = inconclusive; / = not tested or not shown. Shown are actives, neighbours in structure and some others; about 11% of the full set was active somewhere. Calls follow the shape of the dose curve; as a rule, active = well fitted curve in the direction sought with a large enough effect; inconclusive = small, poorly fitted or top-dose-only effect, or another doubt; inactive = no such curve, though single readings can be large; an effect the other way counts as inactive or inconclusive. Unless noted, % is scaled to controls: 0 for no effect and ±100 for the full control effect; potency is read from the fitted curve at half-maximal effect.

SMILES	Pf growth 96h	AMA1 RON2 block	HCV inhibitor	Pf growth 48h
COc1cc(Cn2c(-c3ccc(O)c(OC)c3)nc3ccccc32)ccc1O	13.1µM*	11.9%	-4.4%	2.94µM*
CCN1C(=O)[C@H]2[C@@H](c3ccc(-c4ccc(C(C)=O)cc4)cc3)N3CCCC[C@@]3(C(=O)OC)[C@H]2C1=O	11.7µM*	1.3%	9.0%	?
Fc1ccc(NC(=S)NNc2ncc(C(F)(F)F)cc2Cl)c(F)c1	10.4µM*	5.6%	22.4µM*	9.28µM*
C=CCn1cc(C(=O)NCC2CCCO2)c(=O)c2cc(S(=O)(=O)N3CCCCCC3)ccc21 (centres undefined)	3.6%	-4.0%	?	11.7µM*
CC1=NN(c2ccccc2)C(=O)/C1=C/c1ccc[nH]1	-10.8%	12.6µM*	?	13.4%
CCN(CC)S(=O)(=O)c1ccc(Cl)c(NC(=O)COC(=O)c2ccc(O)cc2)c1	4.65µM*	-14.5%	?	?
O=C(NC1CCCCC1)C(c1ccc(C(F)(F)F)cc1)n1c(=O)c(-c2ccccc2)nc2ccccc21 (centres undefined)	/	-3.4%	/	/
O=C(CSc1ncnc2c1oc1ccccc12)Nc1nc2ccccc2s1	0.7%	102.1%	7.1%	?
CCCCCNc1nc(NCCCO)c(C#N)c2c1CN(C)CC2	11.7µM*	-0.9%	?	/
O=C(COC(=O)COc1ccc(Br)cc1)NNC(=O)c1ccccc1	/	8.5%	-3.3%	/
CN1CCc2c(C#N)c(N3CCOCC3)nc(NCC3CCCO3)c2C1 (centres undefined)	?	-4.5%	-13.7%	?
COc1ccc([C@@H]2[C@@H]3C(=O)N(C(C)(C)C)C(=O)[C@@H]3[C@]3(Cc4ccccc4)C(=O)N(c4cccc(Cl)c4)C(=O)N23)cc1	9.28µM*	-0.2%	23.5%	6.57µM*
